A selection: hits, their analogues and other compounds. The true share with any hit is near 2.1%.
aSyn yeast inh – alpha-synuclein toxicity inhibition in yeast; Yeast expressing alpha-synuclein, growth rescue, BacTiter-Glo, 24 h; Potency, µM (titrated, usually from 46.1 µM), for inactives: at the highest dose growth rescue (activation), hits mostly activators; actives 0.14% (n = 370,000); AID 652106; also: % of control where 0% means no effect; nearly all actives have a fitted effect of over 65% in size
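Readout is rescue of growth in alpha-synuclein-expressing yeast, so inhibitors of toxicity appear as activators. Growth after 24 hr at 30 deg C in galactose medium is quantified by luminescence.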
FUS suppressor – rescues growth of FUS-expressing yeast; actives 0.24% (n = 390,000); Potency, µM (doses to about 76.6 µM), most hits filed as activators; S. cerevisiae FUS-expressing, growth rescue, OD600, 24 h;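 also: plate controls were DMSO vehicle for no effect and reference control for full effect; nearly all actives have a fitted effect of over 55% in size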
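FUS-expressing yeast, raffinose-pregrown, induced in 2% galactose minimal medium at OD 0.005; compounds in a dilution series, 24hr at 30C. Growth restoration read as absorbance at 600 nm. CP55940 positive control, DMSO negative.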
TDP-43 yeast inh – inhibitors of TDP-43 toxicity in yeast | TDP-43 expressing yeast growth rescue, BacTiter-Glo, 24 h | Potency, µM (series often up to 46.1 µM), for the others: at the highest dose growth rescue (activation), usual class: activators | actives 1.8% (n = 410,000) | AID 652104; also: % of control where 0% means no effect; nearly all actives have a fitted effect of over 50% in size
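Luminescence from BacTiter-Glo reports growth of TDP-43-expressing yeast after 24 hr at 30 deg C with compound. Cells were raffinose-pregrown to mid-log, then seeded in galactose medium at OD600=0.02.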
Abeta rescue – restores growth of yeast expressing A-beta42 peptide | Potency, µM (highest dose often 46.1 µM), hits mostly activators | yeast expressing A-beta42, growth rescue, OD600, 48 h; response scale: 0% DMSO, 100% iron-clioquinol control | actives 0.063% (n = 410,000); also: nearly all actives have a fitted effect of over 55% in size
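Growth rescue measured by 600 nm absorbance after 48 h yeast culture at 30 C with compound. Values normalized between DMSO and an equimolar ferric chloride plus clioquinol control.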
An asterisk follows results filed as active; i = inactive; ? = inconclusive; . = no result shown; [ ] = another dose, or the depositor's remark. Calls follow the shape of the dose curve; as a rule, active = well fitted curve in the direction sought with a large enough effect; inconclusive = small, poorly fitted or top-dose-only effect, or another doubt; inactive = no such curve, though single readings can be large; an effect the other way counts as inactive or inconclusive. Potency is read from the fitted curve at half-maximal effect.

SMILES	aSyn yeast inh	FUS suppressor	TDP-43 yeast inh	Abeta rescue
O=S(=O)(Nc1ccc(F)cc1F)c1ccc(Br)s1	.	i	20µM*	i
CCN(CC)c1ccc(/C=C(/C#N)c2nc3ccc(C)cc3[nH]2)c(OC(C)C)c1	-35%	8.9µM*	?	i
Cc1ccc2cc(C)c3nnc(SCC(=O)c4cccs4)n3c2c1C	1%	i	?	i
O=C(C1CCCN(S(=O)(=O)c2cc(Cl)ccc2Cl)C1)N1CCCCCC1 (stereo unspecified)	3%	.	11µM*	i
Cn1c2ccccc2c2c(C(=O)N3CCN(c4cccc(C(F)(F)F)c4)CC3)cn(C3CCCCC3)c(=O)c21	.	i	21%	i
COc1cccc(/C=C/c2ccc3cccc(O)c3n2)c1	18µM*	i	?	?
CCc1c(C)nc2ncnn2c1NC1CCCc2ccccc21 (stereo unspecified)	8%	i	22%	13µM*
CSc1ccccc1C(=O)NC1CCSc2ccccc21 (stereo unspecified)	1%	i	24%	i
Cc1ccc(SCCC(=O)Nc2ccccc2Br)cc1	4%	i	23%	i
CCOc1ccc(NCc2cccn2-c2nnc(N3CCC(C(=O)NCCc4ccc(OC)c(OC)c4)CC3)s2)cc1	.	25µM*	-6%	i
COc1ccc(-n2ccnc2SCC(=O)Nc2ccccc2)cc1	0%	i	28%	i
O=C(Nc1ccncc1NC(=O)c1cccc([N+](=O)[O-])c1)c1cccc([N+](=O)[O-])c1	0%	i	.	i
CCC(C)NC(=O)C(NS(=O)(=O)c1cccc2nsnc12)c1ccccc1 (stereo unspecified)	-2%	i	4%	i
N#C/C=C1\n2c(nc3ccccc32)OC12CCCCC2	-2%	i	16µM*	i
Cc1c(NS(=O)(=O)c2cccs2)cccc1-c1nc2cccnc2s1	?	i	22µM*	.
Cc1c(C(=O)n2cnc3ccccc32)cccc1[N+](=O)[O-]	-2%	i	?	i
Cc1noc(C)c1COC(=O)Cc1ccc(Cl)c(Cl)c1	25%	i	10µM*	i
CCOc1ccccc1NC(=O)Cc1coc2ccc(C)cc12	13µM*	i	.	?
CC1CCc2nc(NC(=O)C3COc4ccccc4O3)sc2C1 (stereo unspecified)	-1%	i	35µM*	?
Cc1cc(S(=O)(=O)NCC(c2ccc(N(C)C)cc2)N2CCOCC2)ccc1F (stereo unspecified)	.	i	14%	i
O=C(Nc1ccc(Cl)cc1)C1Cc2c(-c3ccc(Cl)cc3)ccnc2O1 (stereo unspecified)	-4%	i	28%	i
CC(C)(C#N)Nn1cnnc1	-8%	16µM*	-3%	i
CS(=O)(=O)N1CCC2CC1c1cc(-c3ccccc3)ccc12 (stereo unspecified)	2%	i	?	i
COC(=O)[C@]12C[C@H](CC(=O)NCc3ccc(OC)c(OC)c3)C(=O)N(Cc3ccco3)C1=C[C@H](C1CCCC1)O[C@@H]2C	.	i	.	.
O=C(CNC(=O)c1ccc2c(c1)OCO2)N/N=C/c1cccc([N+](=O)[O-])c1	-2%	i	9%	i
SMILES	aSyn yeast inh	FUS suppressor	TDP-43 yeast inh	Abeta rescue
Cn1nnc2c(NCc3ccc(Cl)cc3)ncnc21	.	i	11µM*	i
Cc1ccc(C(C)C)c(OCc2ccc(C(=O)N/N=C/c3ccc(O)c(O)c3)cc2)c1	-15%	i	22%	i
COc1ccccc1NC(=O)N1CCCC1C(=O)Nc1ccc2c(c1)OCCO2 (stereo unspecified)	10%	i	3%	i
Cc1ccc(O)c(-c2cc3ccccc3[nH]2)c1	-5%	i	3.2µM*	i
CC1C(=O)N(Cc2cn(Cc3ccco3)nn2)CCS(=O)(=O)N1Cc1ccc(-c2ccc(Cl)c(Cl)c2)cc1 (stereo unspecified)	?	?	35µM*	i
COC(=O)[C@]12C[C@H](CC(=O)NCc3ccc(C)o3)C(=O)N(Cc3cccc4ccccc34)C1=C[C@H](C1CCCC1)O[C@@H]2C	.	28µM*	.	.
Cc1cccc(C2=NN(c3ccc(Br)cc3)[C@@H](C(=O)N3CCOC3=O)[C@@H]2C)c1	?	i	11%	i
CCCC[C@@H]1Cc2[nH][nH]c(=O)c2[C@@H](c2ccc(Cl)cc2)O1	5%	i	0%	i
COc1ccc2ncc(S(=O)(=O)c3ccccc3)c(N3CCN(c4ccccc4)CC3)c2c1	?	i	16µM*	i
O=C(Nc1cccc(-c2csc(Nc3ccc(Cl)cc3)n2)c1)c1cccc(C(F)(F)F)c1	-22%	i	25µM*	i
CC(=C/c1ccccc1)/C=N/n1c(-c2ccco2)n[nH]c1=S	.	i	11µM*	i
O=c1oc2ccccc2c2oc3cc(O)c(O)cc3c12	2%	8.9µM*	-16%	i
O=C(Nc1ccc2c(c1)OCCO2)C1CCCN(S(=O)(=O)c2cnc[nH]2)C1 (stereo unspecified)	4%	i	-6%	i
O=[N+]([O-])c1ccc(N2CCN(Cc3ccccc3)CC2)c2c1no[n+]2[O-]	14%	i	35µM*	i
O=C(/C=C/c1ccc(Cl)cc1)N1CCN(c2c(Cl)cccc2[N+](=O)[O-])CC1	20%	i	11µM*	i
Cc1cc(C)nc(N(C#N)Cc2ccc(Cl)cc2)n1	14%	i	26%[9.22 µM]	i
COC(=O)c1cccc(CN2C(=O)C(C)Oc3ccc(C)cc32)c1 (stereo unspecified)	21%	i	18µM*	i
O=C(Nc1ccc(Cl)cc1)P(=O)(O)c1ccccc1	0%	i	18µM*	i
O=C(c1ccccc1)n1ccc(-c2cccs2)n1	4%	i	?	i
CCn1c2ccccc2c2nnc(SCc3ccccc3)nc21	-18%	i	25µM*	i
COc1ccc2nc(N3CCCC3)c(C#N)cc2c1	5%	i	21%	i
Cc1ccc(C)c(OC(=O)c2cccnc2)c1	0%	i	13%	i
Clc1cccc(-c2cc3nc(NCCOc4ccccc4)ccn3n2)c1	1%	i	-28%	i
Cc1c(C)n(C(=O)CN2CCC(C)CC2)c2ccccc12	1%	i	3%	i
N#Cc1ccc(C(=O)NC(=S)NC2CCCCC2)cc1	-9%	i	22µM*	?
SMILES	aSyn yeast inh	FUS suppressor	TDP-43 yeast inh	Abeta rescue
COc1ccc([C@H]2/C=C\CN(C(=O)CC(C)(C)C)[C@@H](C)C(=O)N2Cc2ccc(F)cc2)cc1	3%	i	35µM*	i
Cc1cc(C)nc(SCCC(=O)Nc2ccccc2)n1	10%	i	0%	i
COc1ccc(OC)c(C2=CC(=O)C[C@H](c3ccc(F)cc3)C2)c1	15%	i	?	i
COc1ccc(NC(=O)Oc2ccccc2)cc1Cl	10%	i	18µM*	i
CCOc1ccc(C(=O)Nc2ccc3c(c2)OCCO3)cc1Br	.	i	18µM*	i
COc1cccc(NC(=O)CN(C)CC(=O)Nc2ccc(Cl)cc2[N+](=O)[O-])c1	7%	i	18µM*	i
O=C(CSc1nc(Cc2ccccc2)nc2ccccc12)c1ccc2c(c1)OCCO2	0%	i	-16%	i
N#Cc1cc(-c2ccccc2)nnc1Sc1ccc(Cl)cc1	1%	i	?	i
COc1cccc(NC(=O)Cn2c(=O)oc3cc(S(=O)(=O)N4CCCCC4)ccc32)c1	.	i	1%	i

Screens as filed in PubChem BioAssay.
